# The list is not random: actives were taken first. Their share in the collection is about 4.8%.
# DAX1 inh-1 = inhibits human nuclear receptor DAX1; inhibition, % at 6.75 µM; P51843; HEK293 Gal4-DAX1 luciferase reporter, luminescence; AID 504766; 0.99% of 340,000 active;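 active means inhibition above the mean over all tested compounds plus 3 SD, cut at about 4.2% in these data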;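 further: 0% = DAX1-transfected cells with DMSO and 100% = empty-vector control cells with DMSO; inhibition shows as a rise in luminescence from relieved DAX1 repression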
# DAX1 inh-2 = blocks DAX1 repression of SF-1 activated StAR promoter. HEK293T StAR-luciferase reporter, SF-1/DAX-1 repression relief. inhibition, % at 6.8 µM. 1.1% of 370,000 active. AID 652010;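 active means inhibition above the mean over all tested compounds plus 3 SD, cut at about 3.6% in these data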;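 further: 0% = DAX-1 cells with DMSO and 100% = cells lacking DAX-1 with DMSO; higher inhibition means more luminescence from relief of DAX-1 repression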
# hcDAF12 agonist = activates DAF-12 receptor from parasite H. contortus; activation, % at 6.8 µM; AID 652067; HEK293 hcDAF-12 lit1-tk-luc reporter, luminescence; 0% DMSO, 100% Δ7-dafachronic acid; 1.4% of 370,000 active;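 active means activation above the mean of all tested compounds plus 3 SD, cut at about 5.5% in these data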;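 further: 100% = response to 3 µM Δ7-dafachronic acid high control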
# hgDAF-12 ag = hgDAF-12 agonism, primary luciferase screen | activation, % at 6.8 µM | 1.8% of 370,000 active | HEK293 GAL4-hgDAF12 UAS-luciferase reporter, agonist luminescence; normalized to butyrate control;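 active means activation above a cutoff set at the mean of all screened compounds plus 3 SD, cut at about 10% in these data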;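 further: 0% = DMSO wells and 100% = sodium butyrate wells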
# Rev-erbA mod = modulates human Rev-erb alpha binding to DNA. P20393. Rev-erbα–FITC-DNA binding, fluorescence polarization, 90 min. activity, % at 10 µM. 0.79% of 370,000 active. AID 1259318;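 active means activity above about 14%, limit read from the data; passing the limit was not always enough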;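 further: 0% = DMSO wells with 35 nM protein and 100% = DMSO wells with 750 nM protein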
# Target sequence (P20393 whole entry, looked up): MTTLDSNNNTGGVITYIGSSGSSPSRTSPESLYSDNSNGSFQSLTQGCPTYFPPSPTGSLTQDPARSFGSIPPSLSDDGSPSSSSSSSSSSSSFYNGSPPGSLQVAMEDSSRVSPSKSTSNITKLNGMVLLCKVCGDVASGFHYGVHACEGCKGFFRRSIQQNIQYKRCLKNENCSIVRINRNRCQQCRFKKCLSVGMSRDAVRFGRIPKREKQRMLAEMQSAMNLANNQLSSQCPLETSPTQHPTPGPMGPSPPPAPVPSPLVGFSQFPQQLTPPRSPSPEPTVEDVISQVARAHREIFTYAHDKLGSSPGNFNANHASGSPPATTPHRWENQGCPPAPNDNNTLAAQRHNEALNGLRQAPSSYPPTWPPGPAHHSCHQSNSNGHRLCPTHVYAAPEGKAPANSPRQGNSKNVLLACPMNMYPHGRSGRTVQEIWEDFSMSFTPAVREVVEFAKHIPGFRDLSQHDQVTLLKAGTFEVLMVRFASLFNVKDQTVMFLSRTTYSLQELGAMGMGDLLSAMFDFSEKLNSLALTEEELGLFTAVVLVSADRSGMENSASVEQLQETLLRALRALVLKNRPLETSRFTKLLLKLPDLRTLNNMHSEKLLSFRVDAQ
# ssDAF12 agonist = S. stercoralis DAF-12 activation, primary screen | 1% of 370,000 active | AID 652126 | activation, % at 6.8 µM | HEK293 ssDAF-12/GRIP1 lit1-tk-luc reporter, luminescence; % of 3 µM dafachronic acid response;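 active means activation above the mean over all tested compounds plus 3 SD, cut at about 0.9% in these data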;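 further: 0% = DMSO-only wells and 100% = 3 µM delta7-dafachronic acid wells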
# * = called active by the depositor; x = not tested or not shown.
SMILES,DAX1 inh-1,DAX1 inh-2,hcDAF12 agonist,hgDAF-12 ag,Rev-erbA mod,ssDAF12 agonist
COc1cc(-c2nnc(SCC(=O)NN=Cc3c[nH]c4ccccc34)n2-c2ccccc2)cc(OC)c1OC,x,-3,1,-4,5,-1
Cc1csc(NC(=O)c2nc3nccc(C)n3n2)n1,0,1,1,4,5,-1
Cc1nc2ccc(NC(=O)c3ccc(Cl)nc3)cc2s1,1,0,-2,-1,2,-1
c1csc(C2C3=C(Nc4ncnn42)c2ccccc2OC3)c1 (stereo unspecified),0,0,2,0,-2,1.1*
CC(=O)c1ccc(NC(=O)CCS(=O)(=O)c2ccc3c(c2)n(C)c(=O)c(=O)n3C)cc1,4.8*,x,x,x,x,x
COC(=O)[C@]12C[C@H](CC(=O)NCCCN3CCCC3=O)C(=O)N(Cc3cccc4ccccc34)C1=C[C@H](C1CCCC1)O[C@@H]2C,x,-1,-2,-2,10,-1
O=C(c1cc(-c2ccc(O)cc2)on1)N1CCN(c2ccc(F)cc2)CC1,-1,-1,-1,2,1,-1
CC(COc1cc(F)cc(F)c1)CN1CCC(C(O)(c2ccccc2)c2ccccc2)CC1 (stereo unspecified),x,0,0,3,-1,0
Cc1nn(-c2ccccc2)c(C)c1/C=N\N1CCN(Cc2ccccc2Cl)CC1,x,-1,-4,-1,0,-1
Cc1cc(NC(=O)CSc2ccc(-c3cccc([N+](=O)[O-])c3)nn2)no1,0,4.0*,2,-2,-4,0
O=C(OCc1cn(Cc2ccccc2F)nn1)N1CCCC1,x,0,-1,-1,-4,0
O=C(O)c1[nH]c2ccccc2c1-c1ccccc1,1,0,-1,1,0,-1
COc1ccc(-n2c(=O)cc(N3CCc4ccccc43)[nH]c2=O)cc1,0,0,2,0,3,-1
COc1ccc(C#Cc2c(-c3ccsc3)oc3ccc(-c4cc(OC)c(OC)c(OC)c4)cc23)cc1,0,-1,5.6*,4,-1,-1
O=C(O)c1ccc(Oc2nc3ccccc3s2)cc1,2,2,5,8,5,1.2*
COc1ccc(OCc2cc(C(=O)NC(C)c3nc(C)cs3)no2)c(Cl)c1 (stereo unspecified),2,1,4,12*,-8,0
CC1CCC2(CC1)CCN(CCCOC(=O)Nc1cccc(C(F)(F)F)c1)C2=O (stereo unspecified),x,-3,-1,1,6,-1
CCCCNC(=O)NC1CCN(CC(=O)Nc2ccc3c(c2)OCCO3)CC1,x,0,0,0,-7,-1
O=C(CC1SC(=Nc2ccccc2)N(CCc2ccccn2)C1=O)Nc1ccc(F)cc1 (stereo unspecified),-2,-1,6.2*,2,8,-1
O=C(Nc1ccc2ncccc2c1)c1ccccc1Br,2,x,x,x,x,x
CCOC(=O)C1(Cc2cccc(OC)c2)CCCN(C(=O)CCc2cccnc2)C1 (stereo unspecified),4,0,0,12*,3,-1
CN(C)CCCNc1nc2cc(-c3ccc4c(ccn4C)c3)sc2c(=O)n1C,x,2,3,12*,-7,-1
CC(C)(C)c1ccc(-c2cc(C(=O)NNC(=O)Nc3ccccc3)c3ccccc3n2)cc1,3,3.9*,4,11*,-6,1
CCCCc1c(-c2ccccc2OC)ncn1Cc1ccccc1F,x,0,-1,-1,1,-1
COC(=O)N1Cc2ccnnc2CC1c1ccccc1-c1ccc(OC)cc1 (stereo unspecified),x,1,1,-2,-1,-1
SMILES,DAX1 inh-1,DAX1 inh-2,hcDAF12 agonist,hgDAF-12 ag,Rev-erbA mod,ssDAF12 agonist
COc1ccc(NC(=S)N/N=C/c2ccc(F)cc2)cc1OC,0,2,0,11*,-3,-1
COc1ccc(/C=C2/C(=O)N(c3ccccc3)N=C2C)cc1Br,0,0,6.4*,5,-4,0
O=c1c(O)c(-c2ccccc2)oc2ccccc12,4.9*,1,-3,7,1,-1
Cc1cccn2c(=O)c3cc(C(=O)N4CCCCC4)sc3nc12,2,1,5,6,-2,1.5*
S=C(Nc1cccc(Cl)c1)OCCN1CCCC12CCC(c1ccccc1)CC2 (stereo unspecified),x,x,1,5,1,-1
COCCCNc1oc(/C=C/c2ccccc2)nc1C#N,3,3,5,12*,-2,0
CCOc1cc(-c2noc(-c3cccnc3)n2)ccc1OC,4.6*,1,-1,1,1,-1
CCOC(=O)C1=CCN(S(=O)(=O)c2ccc(Br)cc2)C1c1cccc(Br)c1 (stereo unspecified),x,-1,-1,-1,-3,-1
CS(=O)(=O)c1ccccc1C(=O)Nc1cc2c(cc1C(=O)O)OCCCO2,5.8*,1,0,1,2,-1
CCn1c(=O)cc(N2CCN(c3cccc(C(F)(F)F)c3)CC2)[nH]c1=O,x,x,-1,9,-5,-1
CCOc1ccc(N(Cc2ccc(C(=O)O)cc2)S(=O)(=O)c2ccc(C)cc2)cc1,1,-1,2,2,0,1.5*
CCCCN1CC(COCc2ccccc2)Oc2cccc(NCc3cc(OC)c(OC)c(OC)c3)c2S1(=O)=O (stereo unspecified),x,-4,-1,-4,0,-1
COc1ccc(OCc2cc(-c3ccc(Cl)cc3)no2)cc1,1,0,-1,1,-1,0
CC(C)(C)C(=O)c1c(N)[nH]c(C(=O)c2ccccc2)c1-c1ccc([N+](=O)[O-])cc1,x,2,3,3,2,-1
COc1ccc(CN2CN(S(=O)(=O)c3cccs3)c3nc4ccccc4nc32)cc1,2,1,2,13*,-4,0
CCCCN(C(=O)CSc1cc(C)c2ccc(OC)cc2n1)c1c(N)n(Cc2ccccc2)c(=O)[nH]c1=O,0,0,2,-4,2,4.8*
CCC(=O)Nc1ccc(NC(=O)c2ccccn2)cn1,-1,2,4,12*,-2,0
COC(=O)c1cc2c(c3c4cc(OC)ccc4n(S(=O)(=O)c4cccc(C)c4)c13)C(=O)N(C)C2,x,-1,0,0,-1,-1
O=C(c1cccc(I)c1)N1CCC(Oc2cccnc2)CC1,x,1,-1,-2,6,-2
COc1ccc(S[C@]2(C(=O)N3CCN(c4ncccn4)CC3)CC(=O)N(P(=O)(OC)OC)[C@@H]2c2ccc(OC)cc2)cc1,x,-2,-1,3,11,-1
O=C(NCC1CCCO1)c1cc2ccccc2nc1Cl (stereo unspecified),4.3*,1,0,0,8,0

# From PubChem BioAssay
